Consider 13 molecules from PubChem BioAssay.

A short description of test [1]: inhibitors of TNFa-induced NFkB p65 translocation, primary screen, imaging, HUVEC, MLSMR starter and 10KST1 sets (AID 438;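 active means inhibition above 20% together with a positive visual image hit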;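 further: compound added about 3h40 before a 20 min TNFalpha stimulation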;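 on inhibition: signal is the nuclear over cytoplasmic p65 intensity ratio per well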). Conditions: HUVEC TNFa-induced p65 nuclear translocation; cell count: measured here: nuclei count (cytotoxicity indicator), at 2.08 µM; inhibition: at 2 µM, stronger effect = higher value, 0% TNFa-plus-vehicle, 100% no-TNFa wells.
The nature of test [2]: endothelial E-selectin expression blockers – imaging, HUVEC, immunofluorescence, MLSMR starter and 10KST1 sets, primary screen (AID 487;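 active means visually confirmed hit in the image check and inhibition above 20%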;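 on inhibition: signal is fraction of cell area covered by stained E-selectin grains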;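 on nuclei count: 100% = median nuclei count of all wells on the same plate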). Conditions: HUVEC TNFalpha-induced E-selectin immunofluorescence imaging, at 2 µM; inhibition: stronger effect = higher value; nuclei count: measured here: cell number, toxicity.
Test [3] is described as follows: Primary imaging screen for DUSP6 inhibitors that restore phospho-Erk in transfected HeLa cells, chemical complementation (AID 609;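 active means compounds giving at least 50% inhibition in the cell-based MKP-3 phosphatase rescue imaging test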;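 on inhibition: phospho-Erk level distribution per well compared with pooled transfected vehicle control wells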). Particulars: HeLa MKP-3 transfected, phospho-Erk imaging KS statistic, at 10 µM, cells stimulated with TPA for 15 min.
Test [4] has as its target Dual specificity protein phosphatase 6 (Homo sapiens) (UniProt Q16828). The test is described as above. Conditions: HeLa MKP-3 transfected, phospho-Erk imaging KS statistic; at 10 µM; stronger effect = higher value; cells stimulated with TPA for 15 min.
Test [5] deals with Voltage-gated potassium channel subunit beta-2 (Rattus norvegicus) (UniProt P62483). Put plainly: inhibitors of rat Kvbeta2 reductase activity – biochemical, NADPH fluorescence, primary screen (AID 622;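 active means fluorescence slope higher than the sample average by over 3 SD, cut at about -0.22 in these data, passing the limit was not always enough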;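 further: slope of raw intensity against log time taken from 70 to 1610 s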). Conditions: recombinant KvBeta, 4-cyanobenzaldehyde reduction, at 10 µM, stronger effect = higher value.
For test [6] the target is unchanged. The test is described as follows: enhancers of rat Kvbeta2 NADPH turnover – biochemical, NADPH fluorescence, primary screen (AID 623;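 active means NADPH fluorescence slope more negative than the mean of all samples by about 3 SD, 99.7% confidence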;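 further: fluorescence intensity change per second fitted from 20 to 320 s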). Conditions: Recombinant KvBeta, NADPH fluorescence decrease slope, 10 min; at 10 µM; stronger effect = lower value.
Test [7] concerns the target Alpha-2C adrenergic receptor (Homo sapiens) (UniProt P18825). The test is described as follows: compounds altering alpha2C-coupled GIRK flux – cell-based, HEK293 alpha2C/GIRK1/2, thallium flux, primary screen (AID 624;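 active means fluorescence slope after compound addition differing from the mean of all screened samples at 99.7% confidence, in either direction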;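 further: slope of fluorescence ratio to pre-addition baseline per second over 15 to 24 s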). Conditions: thallium flux BTC fluorescence, at 10 µM, actives lie on both sides.
Test [8] is described as follows: inhibitors of larval lipid processing in zebrafish, primary screen, whole organism, PED6 fluorescence, gall bladder and intestine (AID 686;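 active means a full or partial loss of lipid-probe fluorescence in the fish gall bladder, intestine or both, judged by eye; inactive means no fluorescence loss, or compound toxic to the fish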;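 further: larvae 5 to 7 days old with five fish per well; signal comes from phospholipase A2 cleavage of quenched PED6 carried via bile; overnight exposure to compound and PED6 before scoring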). Conditions: Zebrafish larvae PED6 lipid processing, fluorescence scoring; screened at 20 µM (by protocol).
A short description of test [9]: loss of swimming-algae plug formation – whole organism, Chlamydomonas reinhardtii, WT vs cilia-less mutant, absorbance, 96-well, primary screen (AID 463189).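 Further: 0% = wild type cc124 cells in DMSO and 100% = ciliumless bld1 mutant cells.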 Particulars: Chlamydomonas reinhardtii gravitaxis, OD600 absorbance, 2 days; at 10 µM; stronger effect = higher value.
A short description of test [10]: blockers of RIG-like receptor reporter activation – cell-based, Sendai virus stimulus, luciferase, 10K MLSCN set, TLR/RLR signaling modifier project, primary screen (AID 602276;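 active means inhibition at or above 50% at 10 µM; inactive means inhibition below 50%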;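 further: firefly luciferase from ISG56 promoter only with Renilla not read in this screen; 0% = Sendai virus plus DMSO and 100% = medium plus DMSO without virus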). Particulars: HEK293 RL24 IRF3 luciferase reporter, at 10 µM, stronger effect = higher value. Background: A reporter such as luciferase makes a cellular process visible.
A short description of test [11]: TLR3 IRF3 reporter activation blockers – cell-based, poly I:C stimulus, luciferase, 10K MLSCN set, primary screen (AID 602277;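 active means inhibition of the reporter signal at or above 50%; inactive means inhibition below 50%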). Particulars: HEK293-TLR3 RL24 IRF3 luciferase reporter, at 10 µM, stronger effect = higher value.
[12] abbreviates: measured here: cell density z-score.
Where [13] appears, read: measured here: nuclear c-Myc green intensity z-score.
Setting [14] is: measured here: nuclear pErk red intensity z-score, stronger effect = higher value.

“And” between values parts separate entries of the source, which are not always exact repeats. Equal entries are not always repeated. A structure can be active in one record and inactive in another. The source made the active and inactive calls.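 How the source made its calls, unless noted: active means inhibition at or above 50% relative to wild type and mutant plate controls; inactive means inhibition below 50%.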

Chain of Alpha-2C adrenergic receptor (Homo sapiens) (P18825 whole entry, looked up): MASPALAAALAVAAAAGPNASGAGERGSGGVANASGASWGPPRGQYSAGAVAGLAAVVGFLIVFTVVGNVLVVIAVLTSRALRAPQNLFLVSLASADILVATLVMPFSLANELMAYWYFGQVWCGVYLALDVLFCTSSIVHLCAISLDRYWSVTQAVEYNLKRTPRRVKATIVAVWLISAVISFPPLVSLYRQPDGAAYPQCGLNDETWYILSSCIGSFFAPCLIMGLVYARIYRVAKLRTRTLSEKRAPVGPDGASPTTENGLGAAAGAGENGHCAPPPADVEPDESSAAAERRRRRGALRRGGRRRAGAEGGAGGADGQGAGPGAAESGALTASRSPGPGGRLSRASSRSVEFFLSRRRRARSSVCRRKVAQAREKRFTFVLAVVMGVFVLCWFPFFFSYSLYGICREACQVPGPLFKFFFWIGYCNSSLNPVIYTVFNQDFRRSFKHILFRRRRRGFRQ
Chain of Voltage-gated potassium channel subunit beta-2 (Rattus norvegicus) (P62483 whole entry, looked up): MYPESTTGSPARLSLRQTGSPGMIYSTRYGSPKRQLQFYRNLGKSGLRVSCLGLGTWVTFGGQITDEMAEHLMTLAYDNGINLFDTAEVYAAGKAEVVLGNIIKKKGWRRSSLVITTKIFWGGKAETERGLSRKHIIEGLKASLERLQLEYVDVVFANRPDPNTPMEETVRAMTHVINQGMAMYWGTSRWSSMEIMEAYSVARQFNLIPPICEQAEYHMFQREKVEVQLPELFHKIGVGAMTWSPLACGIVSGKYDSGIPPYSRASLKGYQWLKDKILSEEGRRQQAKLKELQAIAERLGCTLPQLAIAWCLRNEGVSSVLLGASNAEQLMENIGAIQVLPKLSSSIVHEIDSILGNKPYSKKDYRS
Chain of Dual specificity protein phosphatase 6 (Homo sapiens) (Q16828 whole entry, looked up): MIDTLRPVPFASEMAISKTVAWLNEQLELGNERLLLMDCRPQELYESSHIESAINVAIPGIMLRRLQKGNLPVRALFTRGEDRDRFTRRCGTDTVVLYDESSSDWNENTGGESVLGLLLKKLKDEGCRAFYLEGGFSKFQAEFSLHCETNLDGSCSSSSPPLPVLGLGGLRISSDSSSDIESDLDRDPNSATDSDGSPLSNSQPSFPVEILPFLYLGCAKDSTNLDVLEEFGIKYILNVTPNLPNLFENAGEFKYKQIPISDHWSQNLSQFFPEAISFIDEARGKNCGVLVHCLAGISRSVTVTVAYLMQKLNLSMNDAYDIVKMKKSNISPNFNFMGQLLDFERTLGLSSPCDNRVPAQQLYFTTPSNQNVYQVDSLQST

The inhibition is the relative decrease from the control value, in per cent. With `Cc1cc(NS(=O)(=O)c2ccc(N)cc2)no1`, in test [1], the cell count was 614. Moreover, the inhibition in test [1] is 2.1% (inactive); in test [2] it was -43.4% (inactive); in test [4], -5.24% (inactive); in [9], 1.6% (inactive); in test [10], 19.8% (inactive); in test [11], 31.9% (inactive). The molecule also returned a nuclei count in test [2] of 117%. For the same molecule, the z-score is -1.02 in [3] (setting [12]), -0.449 in test [3] (setting [13]) and 1.11 in test [3] (setting [14]). In addition, the fluorescence slope in test [5] was -0.445 (inactive). Further, the NADPH fluorescence slope in [6] is -2.3e-05 (inactive). The slope in test [7] is 0.00461 (inactive). For the same molecule, the molecule was called inactive in [8].
For `CC(C)Cc1nc2n[nH]c(N)c2c2c1CCC2`, the cell count in test [1] is 325. Further, the inhibition in test [1] was -3.7% (inactive); in [2] it was -87.6% (inactive); in test [4] it was -1.75% (inactive); in test [9], 8.43% (inactive). In addition, the nuclei count in [2] was determined as 149%. The z-score in [3] (setting [12]) is 0.414; in [3] (setting [13]), -0.778; in [3] (setting [14]), -0.647. In addition, the fluorescence slope in test [5] is -0.43 (inactive). Besides, the NADPH fluorescence slope in test [6] was -8.3e-05 (inactive). Also, the slope in test [7] is 0.0075 (inactive).
In the case of `N#C/C(=N\O)c1nc(-c2ccccc2)cs1`, in test [1], the cell count stood at 302. Moreover, the inhibition is -1.9% (inactive) in [1], -12.9% (inactive) in test [2], 1.75% (inactive) in [4] and 2.16% (inactive) in test [9]. This molecule displayed a nuclei count in test [2] of 149%. Besides, the z-score in [3] (setting [12]) is 0.00555; in test [3] (setting [13]) it was 1.35; in [3] (setting [14]) it was -0.606. For the same molecule, in test [5], the fluorescence slope was -0.418 (inactive). The NADPH fluorescence slope in [6] was -0.000175 (inactive). Also, the slope in test [7] was 0.00629 (inactive).
For the molecule `COc1cc2nc(N3CCN(C(=O)c4ccco4)CC3)nc(N)c2cc1OC`, the cell count in test [1] came out at 679. The inhibition in [1] is 3% (inactive); in [2], -130% (inactive); in test [4] it was 9.37% (inactive); in test [9], -2.52% (inactive); in test [10], -4.12% (inactive); in test [11], 19.3% (inactive). The molecule also came in with a nuclei count in test [2] of 128%. Further, the z-score in test [3] (setting [12]) is 1.25; in test [3] (setting [13]), -0.94; in test [3] (setting [14]), -1.9. Moreover, in test [5], the fluorescence slope was -0.4 (inactive). Moreover, the NADPH fluorescence slope in test [6] is -1.8e-05 (inactive). The slope in test [7] was 0.00375 (inactive). Besides, the molecule was classed as inactive in test [8].
In the case of `CC1(C)CC(NC(=O)C23CCC(C)(/C(=N/O)C2)C3(C)C)CC(C)(C)N1` (stereo unspecified), the cell count in test [1] came to 378. Further, the inhibition in test [1] is -8.3% (inactive); in test [2], -45.2% (inactive); in test [4], -14% (inactive); in [9] it was -6.59% (inactive). The molecule further registered a nuclei count in test [2] of 179%. The results for the z-score in test [3] (setting [12]), in test [3] (setting [13]) and in test [3] (setting [14]) were -1.2, 0.0129 and 1.59, respectively. Besides, in test [5], the fluorescence slope is -0.399 (inactive). Besides, the NADPH fluorescence slope in [6] was -0.000147 (inactive). For the same molecule, the slope in test [7] was 0.00577 (inactive).
As for `Cc1ccc2cc(CN(C(=O)c3ccco3)c3ccccc3)c(=O)[nH]c2c1`, the cell count in [1] came out at 312. Moreover, the inhibition was -4.2% (inactive) in test [1], -134% (inactive) in [2], 19.3% (inactive) in test [4] and 33.7% (inactive) in test [9]. This molecule also displayed a nuclei count in test [2] of 163%. In addition, the z-score is 1.52 in [3] (setting [12]), -0.685 in test [3] (setting [13]) and -0.563 in [3] (setting [14]). In addition, in test [5], the fluorescence slope was -0.412 (inactive). The NADPH fluorescence slope in [6] is -4.7e-05 (inactive). The slope in [7] was 0.0072 (inactive).
On to `CC(C)c1nc2n[nH]c(N)c2c2c1CCC2`, for which the cell count in test [1] was 359. Further, the inhibition in test [1] is -3.7% (inactive); in [2], -74.3% (inactive); in test [4], 5.26% (inactive); in test [9], 2.52% (inactive). This molecule also registered a nuclei count in [2] of 148%. Besides, the z-score in test [3] (setting [12]) is 0.678; in [3] (setting [13]), -1.06; in test [3] (setting [14]), 0.961. For the same molecule, the fluorescence slope in test [5] is -0.409 (inactive). For the same molecule, the NADPH fluorescence slope in [6] is -0.000125 (inactive). Moreover, the slope in test [7] was 0.007 (inactive).
Consider `CC(C)(C)c1ccc(C(O)CCCN2CCC(C(O)(c3ccccc3)c3ccccc3)CC2)cc1` (stereo unspecified), for which the cell count in test [1] came to 520. In addition, the inhibition in test [1] was 6.8% (inactive); in test [2], -51.1% (inactive); in test [4], 21.2% (inactive); in test [9] it was 24.3% (inactive) and 153% (active); in [10], 25.2% (inactive); in [11], 30% (inactive). The nuclei count in test [2] stood at 108%. Moreover, the z-score in test [3] (setting [12]) is 0.975; in test [3] (setting [13]), 0.958; in test [3] (setting [14]), -1.3. Also, the slope in test [7] was 0.00381 (inactive). For the same molecule, the result in test [8] was inactive.
`CN/C(=C/[N+](=O)[O-])NCCSCc1ccc(CN(C)C)o1`: in test [1], the cell count amounted to 593. The inhibition in test [1] was -4.1% (inactive); in [2] it was -23.6% (inactive); in test [4], 16.8% (inactive); in test [9], -22.8% (inactive); in test [10], 13.1% (inactive); in test [11] it was 30.9% (inactive). This molecule registered a nuclei count in test [2] of 105%. In addition, the z-score in test [3] (setting [12]) was 1.15; in test [3] (setting [13]), -0.304; in test [3] (setting [14]), -1.85. Moreover, in [5], the fluorescence slope was -0.46 (inactive). The NADPH fluorescence slope in [6] is 1.7e-05 (inactive). The slope in [7] was 0.00584 (inactive). In addition, in test [8], the molecule was classed as inactive.
As for `c1ccc2c(NCC3CCCO3)nc(-c3ccncc3)nc2c1` (stereo unspecified), the cell count in test [1] came to 296. The inhibition in test [1] was 1.9% (inactive); in test [2], -260% (inactive); in test [4] it was 1.48% (inactive); in test [9], 141% (active). The nuclei count in [2] amounted to 134%. Also, the z-score was 0.349 in test [3] (setting [12]), -0.718 in [3] (setting [13]) and -1.13 in [3] (setting [14]). Further, the fluorescence slope in [5] is -0.516 (inactive). In test [6], the NADPH fluorescence slope was -3.7e-05 (inactive). Moreover, in test [7], the slope was 0.00585 (inactive).
For `Cc1ccc(N(Cc2cc3ccccc3[nH]c2=O)C(=O)c2ccco2)c(C)c1`, in test [1], the cell count is 332. The inhibition was -14.8% (inactive) in [1], -162% (inactive) in [2], -14% (inactive) in test [4] and 12% (inactive) in [9]. The molecule also registered a nuclei count in [2] of 173%. Also, the figures for the z-score in test [3] (setting [12]), in test [3] (setting [13]) and in [3] (setting [14]) were 0.558, -1.26 and 0.6, respectively. The fluorescence slope in test [5] is -0.459 (inactive). Also, in test [6], the NADPH fluorescence slope was -0.000111 (inactive). Besides, the slope in test [7] was 0.00671 (inactive).
Consider `CC12CCC(C(=O)NCCCN3CCOCC3)(OC1=O)C2(C)C` (stereo unspecified), for which the cell count in test [1] was determined as 297. In addition, the inhibition is 5.1% (inactive) in test [1], 12.1% (inactive) in test [2], 8.76% (inactive) in [4] and -10.2% (inactive) in test [9]. Besides, the nuclei count in [2] stood at 126%. For the same molecule, the z-score in test [3] (setting [12]) is 0.486; in test [3] (setting [13]), 0.456; in [3] (setting [14]), 1.46. In addition, the fluorescence slope in test [5] is -0.425 (inactive). In test [6], the NADPH fluorescence slope was -0.000122 (inactive). Moreover, the slope in [7] was 0.0052 (inactive).
Take `Cc1ccccc1N1C(=O)C2ON(c3ccccc3)C(c3ccncc3)C2C1=O` (stereo unspecified): in test [1], the cell count is 337. The inhibition is -2.8% (inactive) in [1], -88.7% (inactive) in test [2], -12.3% (inactive) in [4] and -10.6% (inactive) in [9]. Further, in test [2], the nuclei count was found to be 156%. Further, the z-score is -1.56 in test [3] (setting [12]), -0.511 in test [3] (setting [13]) and 0.414 in test [3] (setting [14]). Further, the fluorescence slope in test [5] was -0.445 (inactive). In addition, the NADPH fluorescence slope in [6] is -0.000127 (inactive). In addition, the slope in [7] was 0.00538 (inactive).
